# A number with no mark means an inactive call. No rule for the calls is given here.
# Biological target: Pantothenate synthetase (Mycobacterium tuberculosis (strain ATCC 25618 / H37Rv)) (UniProt P9WIL5)
# Test: Recombinant Mtb pantothenate synthetase (PanC) inhibitors, coupled enzyme, confirmatory (AID 375);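 also: 0% = full reaction with vehicle and 100% = no enzyme background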
# Conditions: coupled enzyme assay; at 10 µM, hits give high values
# Pantothenate synthetase (Mycobacterium tuberculosis (strain ATCC 25618 / H37Rv)), sequence (P9WIL5 whole entry, looked up): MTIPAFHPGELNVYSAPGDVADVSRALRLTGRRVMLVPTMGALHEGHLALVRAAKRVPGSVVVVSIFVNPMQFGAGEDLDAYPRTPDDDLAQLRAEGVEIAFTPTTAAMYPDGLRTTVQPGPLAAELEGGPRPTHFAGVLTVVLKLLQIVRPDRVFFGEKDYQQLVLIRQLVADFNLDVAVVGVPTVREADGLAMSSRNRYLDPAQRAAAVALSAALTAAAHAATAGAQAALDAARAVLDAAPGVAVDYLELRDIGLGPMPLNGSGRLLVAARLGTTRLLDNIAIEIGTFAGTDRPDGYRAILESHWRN
row,SMILES,inhibition [%]
1,CCOC(=O)c1c(NC(=O)OC)sc(C(=O)N(C)C)c1C,1
2,Oc1ccc2cccnc2c1,7
3,Cc1cc(S(=O)(=O)N2CCN(c3ccccc3C)CC2)ccc1F,5
4,COc1cccc(C2C3=C(N=C4SCC(=O)N42)c2ccccc2CC3)c1OC (stereo not given),4
5,CCOc1ccc2c(c1)n(CO)c(=S)n2CO,0
6,CN(C)c1ccc(/C=C/C(O)=C2/C(=O)N(C)C3(C)CC2c2ccccc2O3)cc1 (stereo not given),0
7,CNC(=O)Nc1cccc(C(F)(F)F)c1,0
8,COCCn1c(COc2ccc(Cl)cc2)nnc1SCC(N)=O,0
9,COc1cccc(-n2c(C)nc3c(cnn3-c3ccc(C)cc3)c2=O)c1,3
10,Cn1cnc2c1c(=O)n(Cc1cccc(Br)c1)c(=O)n2C,1
11,Cc1ccc(Cn2c(C(=O)NCCCN3CCOCC3)cc3sccc32)cc1,2
12,CCOc1nc2ccccc2nc1NS(=O)(=O)c1ccccc1,1
13,COCCN1C(=O)C(=O)/C(=C(/O)c2ccc(OC(C)C)cc2)C1c1cccnc1 (stereo not given),0
14,CC(C(=O)NCCCN1CCOCC1)n1cccc1C(=O)c1ccccc1 (stereo not given),0
15,NC(=O)C1CCN(C(=O)c2cc3n(n2)C(C(F)(F)F)CC(c2ccco2)N3)CC1 (stereo not given),0
16,CC(=O)c1c(C)[nH]c(C(=O)NCc2cccs2)c1C,0
17,CC(=O)N(C)C1(c2nnnn2CCOC(=O)Nc2cccc3ccccc23)CCCC1,0
18,CCCCC(=O)NCCc1cc2ccc(OC)cc2[nH]c1=O,0
19,O=S(=O)(CCOc1ccccc1)c1nc2ccccc2[nH]1,0
20,Cc1ccc(-n2ncc3c(=O)n(CC(=O)NC4CCCCC4)cnc32)cc1C,12

row,SMILES,inhibition [%]
1,CCCCC(c1nnnn1CS(=O)(=O)c1ccc(C)cc1)N1CCN(c2ccccc2)CC1 (stereo not given),0
2,N#CC1=C(N)Oc2c(ccc3cccnc23)C1c1cccnc1 (stereo not given),0
3,CCN(CC)c1ccc(NC(=O)CN2CCN(CC(=O)Nc3ccccc3F)CC2)cc1,1
4,CCOC(=O)Cc1nnc2c(Nc3ccccc3F)nc3nonc3n12,7
5,Cc1ccc(C)c(S(=O)(=O)C(C#N)c2nc3ccccc3nc2N2CC(C)OC(C)C2)c1 (stereo not given),0
6,COc1ccc2nc3oc(C(=O)NC4CCN(Cc5ccccc5)CC4)cc3cc2c1,1
7,O=C(Nc1ccc2c(c1)nc1n2CCSC1)c1ccccc1,0
8,C=COC(=O)CSc1snc(SCC(=O)OC)c1C#N,0
9,CCc1[nH]nc2c1C(c1cccc(OC(=O)N3CCOCC3)c1)C(C#N)=C(N)O2 (stereo not given),1
10,COc1ccc(CNC(=O)C(c2ccco2)N(Cc2cccs2)C(=O)Cc2cccs2)cc1 (stereo not given),0
11,Cn1cc(Cl)c(C(=O)N(Cc2ccccc2)c2ccccn2)n1,0
12,Fc1cccc2sc(Nc3nnc(-c4ccco4)o3)nc12,8
13,Cc1nc2ccc(S(=O)(=O)NC(C(=O)NCc3cccs3)C(C)C)cc2s1 (stereo not given),0
14,Cc1cccc(CCNC(=O)C2CCCN(S(=O)(=O)c3cnc[nH]3)C2)c1 (stereo not given),5
15,CCOC(=O)c1ccc(NC(=O)COc2ccc(-n3cnnn3)cc2)cc1,0
16,c1cc(-c2nc3ccccc3o2)nc(-c2nc3ccccc3o2)c1,0
17,CC1CCCC(C)N1CCNC(=O)C1CCN(S(=O)(=O)N2CCCCC2)CC1 (stereo not given),3
18,CCCOc1ccc(C2c3c(oc4ccccc4c3=O)C(=O)N2CCCN2CCOCC2)cc1 (stereo not given),4
19,Cc1sc2nc(SCc3nc4ccccc4[nH]3)n(Cc3ccco3)c(=O)c2c1C,2
20,Cn1c(=O)[nH]c(=O)c2c1nc(Br)n2CCCSc1nc2ccccc2o1,0
